The results in this text go back to ChEMBL document CHEMBL4513216, “Probing the Open Global Health Chemical Diversity Library for Multistage-Active Starting Points for Next-Generation Antimalarials” (ACS Infect Dis, 2020).

The whole screen tested about 65,000 compounds, of which about 2,100 (3.2%) showed an effect of 50% or more. The median lay at about -52%. This excerpt belongs to a sample that is enriched for strong results.

This test relates to Plasmodium falciparum. Nature of the test: Screen against P. falciparum Asexual Blood Stage (ABS), at 5uM. Format: functional, Dd2. Conditions: tested at 5 uM.
For the molecule `FC(F)(F)CCc1ccnc(NC2CCC(n3cnnc3)CC2)n1` (stereo not drawn), the INHIBITION is listed as -54.2%.

Regarding `CN(C)C(=O)CC1CC2(CCN(Cc3ccco3)CC2)c2ccccc21` (stereo not drawn), the INHIBITION was 24.7%.

With `Cc1nc(CNC(=O)c2ccc3c(c2)nc(N2CCOCC2)n3C)cs1`, the INHIBITION is recorded as -33.8%.

Regarding `CC(C)CN1CC[C@@H]2[C@@H]1CCN2S(=O)(=O)c1cccs1`, the INHIBITION is 17.9%.

Turning to `Cc1ccc(CN2Cc3nnn(C)c3C(COCC3CC3)C2)s1` (stereo not drawn), the INHIBITION is given as -90.4%.

As to `Cc1cccc(CN2C[C@@H]3OCCN(c4ccnc(N(C)C)n4)[C@@H]3C2)c1`, the INHIBITION amounted to 52.5%.

In the case of `Cc1noc(C)c1C(=O)N1CCCC(c2c(C)c(=O)nc3n2CCC3)C1` (stereo not drawn), the INHIBITION is -105%.

Regarding `CN(C)c1cc(CNC(=O)c2cc(Cl)ccn2)ccn1`, the INHIBITION is recorded as -158%.

For the molecule `c1ccc(Cc2noc(CN3CCCCC3Cn3cncn3)n2)cc1` (stereo not drawn), the INHIBITION is reported as -14.9%.

On to `Cc1cnn(CCC(=O)N2CCC3(CCC(=O)N(CC4CC4)C3)CC2)c1`, for which the INHIBITION was -49%.

Turning to `COc1ccc(CCN(C)C2CCCN(Cc3noc(C)n3)C2)cc1` (stereo not drawn), the INHIBITION is recorded as 60.6%.

For the molecule `Cc1nc(CN2CCc3nc(NC(C)C)nc(C)c3C2)cs1`, the INHIBITION is -19.1%.

On to `O=C(CCC(=O)N1CCCC1c1cccs1)N1CCc2sccc2C1` (stereo not drawn), for which the INHIBITION was -117%.

As to `CCOc1ccc(NC(=O)NCCS(=O)(=O)CC)cc1C`, the INHIBITION is given as 4.65%.

Take `Cn1c(=O)c2sccc2n(CC(=O)Nc2cccc(Cl)c2)c1=O`: the INHIBITION is 59.4%.

On to `Cc1ccc(N2CCCC(NCc3ccccn3)C2)nn1` (stereo not drawn), for which the INHIBITION was -71.8%.

Consider `CN(C)CCN1C[C@@H]2CN(c3ccccc3)C[C@@H]2C1=O`, for which the INHIBITION is on record as -41.2%.

On to `Cc1ccc(NC2CCN(C(=O)c3ccc(F)cc3Cl)CC2)nn1`, for which the INHIBITION is -116%.

Regarding `CC(C)(C)OC(=O)N1CCCc2ccc(NCc3ccon3)cc21`, the INHIBITION was -31.3%.

For `CC(=O)c1cc(CN2CCCCC2c2nc3cc(F)ccc3[nH]2)cs1` (stereo not drawn), the INHIBITION is on record as 12.3%.

Take `O[C@@H]1C[C@H]2CN(Cc3ccccc3)[C@H](Cc3ccccc3)CN2C1`: the INHIBITION is 69.1%.

As for `Cc1ccc(C(CNCc2cccn2C)N2CCOCC2)s1` (stereo not drawn), the INHIBITION is -38.5%.

Regarding `OC[C@H]1CN(Cc2c(Cl)cccc2Cl)C[C@H]1CN1CCCCC1`, the INHIBITION was 50.8%.

In the case of `CC(C)(C)c1nc(NS(=O)(=O)c2cccc(F)c2)no1`, the INHIBITION is recorded as -71.4%.

Regarding `Cc1cnn(CCNCc2ccc(OCc3noc(C)n3)cc2)c1`, the INHIBITION is recorded as -14.8%.

Take `CCn1cnnc1CNC(=O)N1CCN(c2ccccc2OC)CC1`: the INHIBITION was -69.5%.

For `Cc1cnccc1NCCNC1CCSCC1`, the INHIBITION is -40.9%.

As for `Cc1nc(CNCC2CCCN2c2cccnn2)cs1` (stereo not drawn), the INHIBITION is given as -34.2%.

As for `COC(=O)CCC(=O)NCc1cccnc1N1CCc2ccccc2C1`, the INHIBITION was 58.5%.

`COc1ccc(-n2cnnc2SCC(=O)N(C)C(C)C)cn1`: the INHIBITION is -60.2%.

Regarding `COCc1nc(N(C)C)ncc1C(=O)OC`, the INHIBITION was -29.3%.

Regarding `O=c1[nH]c(NC2CCCC2)nc2nccc(-c3ccsc3)c12`, the INHIBITION is 68.5%.

As to `c1coc(-c2nnc(CN3CCCC(CN4CCCCCC4)C3)o2)c1` (stereo not drawn), the INHIBITION is on record as -67.1%.

On to `O=c1[nH]ccc2cc(-c3cc(O)cc(CCC4CCCCN4)c3)ccc12` (stereo not drawn), for which the INHIBITION was found to be -57.5%.

Turning to `NC(=O)c1ccccc1Oc1cccc(C2CCCNC2)n1` (stereo not drawn), the INHIBITION was 55.8%.

Turning to `O=C(c1cccnc1N1CCCCC1)N1CCCC(n2ccnc2)C1` (stereo not drawn), the INHIBITION was 29.5%.

Take `COc1ccc2c(c1)ncn2C[C@]1(O)CCCN2CCCC[C@@H]21`: the INHIBITION was -42.3%.

Consider `O=C(CCc1ccsc1)NC1CCN(c2cccc(F)c2)CC1`, for which the INHIBITION came to -55.7%.

Turning to `c1cncc(COCC2CC[C@H]3[C@H](CCN3CC3CCOCC3)O2)c1` (stereo partly drawn), the INHIBITION is on record as -5.45%.

With `CC1=N[C@@]2(CC[C@@H]3CN(C(=O)NCc4cccc(F)c4)C[C@@H]32)C(=O)N1`, the INHIBITION was -94.6%.

For the molecule `Cc1nc(N2CCCC2)nc2c1CN(C(=O)N1CCOCC1)CC2`, the INHIBITION is listed as -70.2%.

On to `CC(=O)Nc1nc2c(s1)C(C)(C)Nc1ccccc1S2`, for which the INHIBITION is -58.4%.

Regarding `Cc1cc(F)ccc1CN1CCCC2(C1)OCCO2`, the INHIBITION was determined as -67.8%.

In the case of `CN(C)C(=O)Cc1nc(CN2CCOC(Cn3cccn3)C2)cs1` (stereo not drawn), the INHIBITION was -56%.

As to `Cc1nc(NC(=O)NCc2cccnc2NCCN(C)C)sc1C`, the INHIBITION was -8.39%.

Take `O=C([C@H]1CCCO1)N1CCOC2(CCCN(c3ncccc3F)C2)C1` (stereo partly drawn): the INHIBITION is -9.29%.

Take `CN(C)CCOCC1CN(Cc2cccs2)Cc2ccnn2C1` (stereo not drawn): the INHIBITION amounted to 63.4%.

Turning to `O=C(O)c1cc(-c2ccn(CC3CC3)n2)n2ccccc12`, the INHIBITION came out at -74.2%.

On to `CSC1(CNC(=O)NC(C)c2ccc(F)cc2)CCOCC1` (stereo not drawn), for which the INHIBITION is reported as -162%.

For the molecule `Cc1ccc(-c2nnc(CN3CCc4nn(C)c(=O)cc4C3)o2)cc1`, the INHIBITION amounted to -38.4%.

In the case of `CCN(CCO)Cc1ccc(Br)c2cccnc12`, the INHIBITION amounted to 54.2%.

Regarding `Cc1cc(C)c2nc(C)c(C(=O)N3CCC(CCN(C)C)CC3)cc2c1`, the INHIBITION is listed as -87.5%.

Regarding `CNC(=O)c1nc(COc2ccc3c(c2)OCO3)no1`, the INHIBITION is -139%.
